From the supplement of paper PMC6411743
± gives the standard deviation of the averaged measurements. Of roughly 6,500 targets only a part is listed; those with the largest changes were picked by preference.

Compound: Nc1ncnc2c1ncn2[C@@H]1O[C@H](COP(=O)(O)OP(=O)(O)OP(=O)(O)O)[C@@H](O)[C@H]1O [adenosine triphosphate]
Assay: NP40-soluble protein abundance relative to vehicle (solubility fold change) (ratio); higher = more soluble protein in presence of ATP
How it was run: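 Values are fold changes against the detergent-processed vehicle, based on vsn-normalised intensities. Jurkat crude lysate was treated at eight concentrations from 0.1 to 10 mM (10 min at room temperature, then 3 min at 37 °C), solubilised with 0.8% NP40 and benzonase, ultracentrifuged and analysed by TMT-labelled LC-MS/MS over three independent experiments.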

Chain of UniProt Q86SE9 (Q86SE9 whole entry): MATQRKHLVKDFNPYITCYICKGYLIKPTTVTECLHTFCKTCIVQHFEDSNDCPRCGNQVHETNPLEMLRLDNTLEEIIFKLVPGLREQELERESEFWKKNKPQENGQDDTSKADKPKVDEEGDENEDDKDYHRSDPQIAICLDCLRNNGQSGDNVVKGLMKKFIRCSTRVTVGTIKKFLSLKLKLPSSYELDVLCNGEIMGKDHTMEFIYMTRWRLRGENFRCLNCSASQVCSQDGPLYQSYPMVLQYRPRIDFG
Chain of UniProt Q5VWZ2 (Q5VWZ2 whole entry): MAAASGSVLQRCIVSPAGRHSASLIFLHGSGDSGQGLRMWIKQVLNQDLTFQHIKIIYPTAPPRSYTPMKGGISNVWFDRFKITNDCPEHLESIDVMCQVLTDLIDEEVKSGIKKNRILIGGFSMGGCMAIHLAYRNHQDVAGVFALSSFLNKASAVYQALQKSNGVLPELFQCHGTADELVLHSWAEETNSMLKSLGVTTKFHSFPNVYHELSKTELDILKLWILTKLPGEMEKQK
Chain of UniProt Q14677 (Q14677 whole entry): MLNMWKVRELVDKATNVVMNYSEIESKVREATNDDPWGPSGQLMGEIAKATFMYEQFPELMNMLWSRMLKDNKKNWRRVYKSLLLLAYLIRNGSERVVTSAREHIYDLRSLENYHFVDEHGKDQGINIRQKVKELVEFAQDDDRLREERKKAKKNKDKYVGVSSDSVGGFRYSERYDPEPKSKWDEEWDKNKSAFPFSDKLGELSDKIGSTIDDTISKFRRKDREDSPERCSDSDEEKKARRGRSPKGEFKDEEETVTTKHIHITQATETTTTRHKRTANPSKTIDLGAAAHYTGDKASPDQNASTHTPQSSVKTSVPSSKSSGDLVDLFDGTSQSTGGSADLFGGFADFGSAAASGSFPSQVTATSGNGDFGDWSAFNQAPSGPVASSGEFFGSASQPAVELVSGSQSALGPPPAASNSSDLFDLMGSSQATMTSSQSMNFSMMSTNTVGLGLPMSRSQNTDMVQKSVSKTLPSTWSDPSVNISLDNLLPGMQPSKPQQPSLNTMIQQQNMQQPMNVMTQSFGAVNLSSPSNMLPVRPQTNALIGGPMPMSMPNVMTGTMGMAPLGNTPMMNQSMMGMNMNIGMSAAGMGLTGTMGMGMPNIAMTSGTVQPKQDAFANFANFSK
Chain of UniProt Q15393 (Q15393 whole entry): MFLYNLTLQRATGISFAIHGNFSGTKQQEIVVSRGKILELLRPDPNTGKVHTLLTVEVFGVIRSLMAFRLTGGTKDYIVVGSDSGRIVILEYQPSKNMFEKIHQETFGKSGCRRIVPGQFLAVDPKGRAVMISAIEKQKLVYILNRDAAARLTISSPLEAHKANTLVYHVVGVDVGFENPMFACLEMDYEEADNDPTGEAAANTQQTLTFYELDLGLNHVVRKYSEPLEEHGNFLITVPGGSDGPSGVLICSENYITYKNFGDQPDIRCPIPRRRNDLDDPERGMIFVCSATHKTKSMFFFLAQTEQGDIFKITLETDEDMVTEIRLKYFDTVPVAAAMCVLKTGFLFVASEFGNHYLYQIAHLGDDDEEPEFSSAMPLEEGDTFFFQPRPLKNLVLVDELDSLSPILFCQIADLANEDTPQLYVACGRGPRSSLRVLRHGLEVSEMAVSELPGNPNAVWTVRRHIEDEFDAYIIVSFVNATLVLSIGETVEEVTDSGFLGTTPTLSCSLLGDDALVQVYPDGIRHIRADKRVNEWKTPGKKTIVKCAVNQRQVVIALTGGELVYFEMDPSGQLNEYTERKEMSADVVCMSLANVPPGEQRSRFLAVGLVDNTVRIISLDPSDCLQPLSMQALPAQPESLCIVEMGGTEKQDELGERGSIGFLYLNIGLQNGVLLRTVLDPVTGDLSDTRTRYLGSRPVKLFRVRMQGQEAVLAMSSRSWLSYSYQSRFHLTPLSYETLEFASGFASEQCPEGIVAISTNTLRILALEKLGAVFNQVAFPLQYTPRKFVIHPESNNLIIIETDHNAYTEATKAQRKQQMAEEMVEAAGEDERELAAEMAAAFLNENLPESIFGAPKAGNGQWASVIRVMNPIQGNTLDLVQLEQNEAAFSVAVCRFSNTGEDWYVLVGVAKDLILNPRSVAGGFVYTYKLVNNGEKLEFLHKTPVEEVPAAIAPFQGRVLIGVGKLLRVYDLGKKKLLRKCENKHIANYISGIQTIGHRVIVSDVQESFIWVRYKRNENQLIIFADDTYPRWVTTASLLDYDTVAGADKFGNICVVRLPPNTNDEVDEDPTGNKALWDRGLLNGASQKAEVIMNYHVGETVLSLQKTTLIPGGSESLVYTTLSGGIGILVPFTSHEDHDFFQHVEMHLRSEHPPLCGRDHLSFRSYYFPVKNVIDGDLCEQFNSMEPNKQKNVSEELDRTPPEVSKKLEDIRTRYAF
Chain of UniProt Q8N8A6 (Q8N8A6 whole entry): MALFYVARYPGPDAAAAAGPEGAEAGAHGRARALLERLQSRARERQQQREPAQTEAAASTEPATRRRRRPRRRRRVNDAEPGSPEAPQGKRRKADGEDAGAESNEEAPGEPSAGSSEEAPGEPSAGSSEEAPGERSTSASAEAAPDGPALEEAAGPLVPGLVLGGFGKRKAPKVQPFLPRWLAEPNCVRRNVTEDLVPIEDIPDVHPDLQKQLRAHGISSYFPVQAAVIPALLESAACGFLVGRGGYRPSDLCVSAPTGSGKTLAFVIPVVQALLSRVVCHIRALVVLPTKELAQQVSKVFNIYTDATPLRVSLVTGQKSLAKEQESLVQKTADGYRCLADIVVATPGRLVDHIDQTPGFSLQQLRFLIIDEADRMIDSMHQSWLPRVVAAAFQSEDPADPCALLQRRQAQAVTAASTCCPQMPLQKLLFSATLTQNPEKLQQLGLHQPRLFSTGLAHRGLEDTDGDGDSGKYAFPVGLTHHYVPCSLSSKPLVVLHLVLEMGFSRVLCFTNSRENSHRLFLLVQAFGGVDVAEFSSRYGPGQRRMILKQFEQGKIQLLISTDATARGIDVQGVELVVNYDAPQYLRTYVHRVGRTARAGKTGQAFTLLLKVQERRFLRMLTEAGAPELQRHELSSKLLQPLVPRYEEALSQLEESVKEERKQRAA
Chain of UniProt Q6PK18 (Q6PK18 whole entry): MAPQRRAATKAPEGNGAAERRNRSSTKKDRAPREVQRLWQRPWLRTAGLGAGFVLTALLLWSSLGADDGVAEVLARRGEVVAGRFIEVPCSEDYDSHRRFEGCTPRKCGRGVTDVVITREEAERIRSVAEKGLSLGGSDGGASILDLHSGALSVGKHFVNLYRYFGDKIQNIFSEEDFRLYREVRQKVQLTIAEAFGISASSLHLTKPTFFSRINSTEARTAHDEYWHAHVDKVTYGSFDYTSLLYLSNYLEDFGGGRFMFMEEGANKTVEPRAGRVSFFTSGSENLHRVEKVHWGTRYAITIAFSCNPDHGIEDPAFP
Chain of UniProt Q14498 (Q14498 whole entry): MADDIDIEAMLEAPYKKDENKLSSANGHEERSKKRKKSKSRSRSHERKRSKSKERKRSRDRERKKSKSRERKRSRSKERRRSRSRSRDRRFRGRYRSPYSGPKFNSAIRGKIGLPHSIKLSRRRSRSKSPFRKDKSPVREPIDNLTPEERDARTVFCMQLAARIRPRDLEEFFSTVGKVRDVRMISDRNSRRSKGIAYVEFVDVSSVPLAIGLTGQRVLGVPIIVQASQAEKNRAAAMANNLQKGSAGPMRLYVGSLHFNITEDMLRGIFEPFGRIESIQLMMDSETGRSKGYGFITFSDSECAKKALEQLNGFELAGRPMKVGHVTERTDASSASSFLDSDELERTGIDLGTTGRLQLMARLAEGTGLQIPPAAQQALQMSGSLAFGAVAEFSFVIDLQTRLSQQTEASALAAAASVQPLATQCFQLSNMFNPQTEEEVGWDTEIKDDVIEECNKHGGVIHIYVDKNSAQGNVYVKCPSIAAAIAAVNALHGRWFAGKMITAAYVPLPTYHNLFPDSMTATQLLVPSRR
Chain of UniProt Q8NCA5 (Q8NCA5 whole entry): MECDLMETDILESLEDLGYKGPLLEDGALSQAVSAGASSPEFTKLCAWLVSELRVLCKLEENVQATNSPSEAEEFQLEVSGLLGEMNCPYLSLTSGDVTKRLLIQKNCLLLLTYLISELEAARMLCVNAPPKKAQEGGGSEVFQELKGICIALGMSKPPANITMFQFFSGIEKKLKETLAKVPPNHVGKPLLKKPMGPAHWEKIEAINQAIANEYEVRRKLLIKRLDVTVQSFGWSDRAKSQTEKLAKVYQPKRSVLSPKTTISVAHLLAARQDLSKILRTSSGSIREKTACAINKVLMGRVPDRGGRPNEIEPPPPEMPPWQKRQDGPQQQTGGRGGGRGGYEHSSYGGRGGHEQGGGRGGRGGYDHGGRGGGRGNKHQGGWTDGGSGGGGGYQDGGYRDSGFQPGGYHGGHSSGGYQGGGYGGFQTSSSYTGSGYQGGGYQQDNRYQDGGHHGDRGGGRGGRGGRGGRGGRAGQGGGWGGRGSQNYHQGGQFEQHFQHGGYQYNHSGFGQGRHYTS
Chain of UniProt Q8N183 (Q8N183 whole entry): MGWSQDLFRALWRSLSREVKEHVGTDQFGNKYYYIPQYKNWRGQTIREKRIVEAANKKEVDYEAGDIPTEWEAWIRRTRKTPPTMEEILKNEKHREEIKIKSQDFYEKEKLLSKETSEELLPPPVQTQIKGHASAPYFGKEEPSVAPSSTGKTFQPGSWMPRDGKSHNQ
Chain of UniProt Q12981 (Q12981 whole entry): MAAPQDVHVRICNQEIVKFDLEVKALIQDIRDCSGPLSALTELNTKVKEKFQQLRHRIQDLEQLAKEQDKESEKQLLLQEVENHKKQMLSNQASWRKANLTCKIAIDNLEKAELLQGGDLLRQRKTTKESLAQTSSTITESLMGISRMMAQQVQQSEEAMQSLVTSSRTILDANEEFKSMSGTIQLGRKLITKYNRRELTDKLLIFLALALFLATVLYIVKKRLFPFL

Target	NP40-soluble protein abundance (concentration: 1mM)	NP40-soluble protein abundance (concentration: 2mM)	NP40-soluble protein abundance (concentration: 4mM)	NP40-soluble protein abundance (concentration: 6mM)	NP40-soluble protein abundance (concentration: 8mM)	NP40-soluble protein abundance (concentration: 10mM)
UniProt Q86Y56	0.992 ± 0.076	0.985 ± 0.067	0.954 ± 0.036	0.917 ± 0.082	0.937 ± 0.046	0.976 ± 0.052
UniProt Q8NC60	0.967 ± 0.17	0.876 ± 0.13	0.889 ± 0.13	0.876 ± 0.2	0.945 ± 0.15	0.942 ± 0.14
TBL3 (UniProt Q12788)	1.15 ± 0.06	1.3 ± 0.04	1.58 ± 0.036	1.59 ± 0.11	1.89 ± 0.1	2.01 ± 0.089
SF3B3 (UniProt Q15393)	1.12 ± 0.072	1.11 ± 0.052	1.15 ± 0.072	1.1 ± 0.032	1.188 ± 0.0092	1.19 ± 0.037
UniProt Q6PK18|Q6PK18-2	1.06 ± 0.02	1.06 ± 0.061	0.955 ± 0.045	1.03 ± 0.074	1.09 ± 0.15	1.04 ± 0.024
UniProt Q14677|Q14677-3	1.04 ± 0.042	1.05 ± 0.02	1.04 ± 0.028	1.11 ± 0.027	1.07 ± 0.033	1.09 ± 0.055
BNIP1 (UniProt Q12981)	0.986 ± 0.051	0.983 ± 0.05	0.98 ± 0.07	1 ± 0.012	0.971 ± 0.049	0.932 ± 0.053
UniProt Q8NCA5|Q8NCA5-2	1.01 ± 0.056	1.14 ± 0.15	1.18 ± 0.12	1.26 ± 0.14	1.41 ± 0.14	1.64 ± 0.23
UniProt Q8IZ81|D6RBS5	1.01 ± 0.11	0.966 ± 0.089	0.958 ± 0.094	0.916 ± 0.12	0.967 ± 0.045	0.958 ± 0.057
PCGF5 (UniProt Q86SE9)	0.922 ± 0.16	1.01 ± 0.056	0.981 ± 0.15	0.987 ± 0.087	0.954 ± 0.11	1.07 ± 0.037
LYPLAL1 (UniProt Q5VWZ2)	0.942 ± 0.077	0.936 ± 0.066	0.892 ± 0.048	0.879 ± 0.12	0.883 ± 0.03	0.904 ± 0.057
UniProt Q14498|Q14498-2	1.59 ± 0.14	1.72 ± 0.12	1.84 ± 0.12	1.93 ± 0.13	1.98 ± 0.15	2.02 ± 0.2
UniProt Q6KCM7-2|Q6KCM7-3|Q6KCM7|Q6KCM7-4|Q6KCM7-5	0.871 ± 0.048	0.884 ± 0.061	0.831 ± 0.012	0.758 ± 0.085	0.868 ± 0.039	0.894 ± 0.026
NDUFAF2 (UniProt Q8N183)	0.927 ± 0.11	0.916 ± 0.046	0.934 ± 0.093	0.906 ± 0.046	0.959 ± 0.062	0.848 ± 0.12
DDX51 (UniProt Q8N8A6)	1.25 ± 0.021	1.38 ± 0.085	1.65 ± 0.15	1.9 ± 0.22	2.05 ± 0.18	2.29 ± 0.27
